Sampled rows, rich in hits. Any-hit rate of the full collection: about 1%.
GPT2 inh – Primary qHTS assay for inhibitors of Glutamate pyruvate transaminase 2 (GPT2) | Recombinant GPT2, coupled pyruvate oxidase/HRP Amplex Red fluorescence | Potency, µM (titrated, usually from 57.7 µM), for the others: top-dose activity change, negative = inhibition, usual class: inhibitors | 0.25% of 100,000 active; also: potency is read from the fitted curve at half-maximal effect; % is scaled to controls: 0 for no effect and ±100 for the full control effect; nearly all actives have a fitted effect of over 60% in size
Target sequence (Q8TD30 whole entry, looked up): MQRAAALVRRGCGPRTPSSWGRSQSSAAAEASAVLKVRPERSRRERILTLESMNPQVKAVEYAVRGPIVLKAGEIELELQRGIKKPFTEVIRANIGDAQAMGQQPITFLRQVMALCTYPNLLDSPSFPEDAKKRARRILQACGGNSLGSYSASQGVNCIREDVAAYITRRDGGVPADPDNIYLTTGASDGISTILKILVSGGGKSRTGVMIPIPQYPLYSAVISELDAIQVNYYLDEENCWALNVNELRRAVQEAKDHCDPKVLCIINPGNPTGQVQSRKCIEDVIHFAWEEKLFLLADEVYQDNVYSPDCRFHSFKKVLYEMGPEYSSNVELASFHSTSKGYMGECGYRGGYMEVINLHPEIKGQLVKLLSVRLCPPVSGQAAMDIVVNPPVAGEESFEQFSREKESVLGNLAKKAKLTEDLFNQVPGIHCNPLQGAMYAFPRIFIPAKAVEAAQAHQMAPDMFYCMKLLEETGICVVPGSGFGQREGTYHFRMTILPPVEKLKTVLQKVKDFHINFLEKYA
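Recombinant GPT2 (10ng/uL) with 250uM a-KG and 2mM L-alanine, 30 min at room temperature, in HEPES pH 7.5 buffer. Pyruvate detected by pyruvate oxidase/HRP/Amplex Red fluorescence after 30 min in the dark; AOA (50uM) as positive control.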
HEK293 viab – GF-AFC viability counterscreen for inhibitors of alpha-synuclein gene (SNCA) expression; Potency, µM (titrated, usually from 57.1 µM), inactives show at the top dose activity change, negative = cytotoxicity, most hits filed as cytotoxic; 0.12% of 150,000 active; HEK-293-SNCA-luc viability, GF-AFC fluorescence, 24 h; AID 1671193, 2021;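 also: potency is read from the fitted curve at half-maximal effect; 0% = DMSO-treated cells and -100% = medium-only wells without cells; nearly all actives have a fitted effect of over 30% in size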
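Cytotoxicity counterscreen: after 24 h compound treatment of genome-edited SNCA-luciferase HEK-293 cells, live-cell protease substrate GF-AFC read by fluorescence after 30 min; activity scaled between DMSO (0%) and medium-only (-100%), curves Hill-fitted.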
IP6K1 inhibitor – Primary qHTS assay for small molecule inhibitors of Inositol hexaphosphate kinase 1 (IP6K1). activity change, % (series mostly up to about 58 µM). IP6K1 kinase, ADP-Glo luminescence, 2 h; hits give low values. Inositol hexakisphosphate kinase 1 (Homo sapiens), Q92551. AID 1645851, 2021. 0.81% of 140,000 active; in the data active = activity change below about -25%; also: % is scaled to controls: 0 for no effect and ±100 for the full control effect
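ADP-Glo luminescence measures ADP made by human IP6K1 during a 2 h RT reaction with ATP/IP6 (mix at 1.3 mM/130 uM); top library doses 57.5 and 19.1 uM final.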
SNCA expr inh – Primary qHTS assay for inhibitors of alpha-synuclein gene (SNCA) expression | Potency, µM (highest dose often 57.2 µM), for the others: at the top dose activity change, negative = inhibition, hits mostly inhibitors | 0.17% of 140,000 active | HEK-293 SNCA-luciferase knock-in, luminescence, 24 h | AID 1671194, 2021;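 also: potency is read from the fitted curve at half-maximal effect; plate controls were DMSO cells for no effect and cell-free wells for full effect; nearly all actives have a fitted effect of over 45% in size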
GPT2 inh cnf – Confirmatory qHTS assay for inhibitors of Glutamate pyruvate transaminase 2 (GPT2). GPT2 enzyme, coupled Amplex Red pyruvate fluorescence. AID 1671187, 2021. Potency, µM, usual class: inhibitors. shares compounds with GPT2 inh. 90% of 95 active
* marks the source's active call; other numbers are inactive results; i = inactive; ? = inconclusive; . = not tested or not shown; [ ] = dose if it differs, or a comment. Unless noted, calls follow the shape of the dose curve; as a rule, active = well fitted curve in the direction sought with a large enough effect; inconclusive = small, poorly fitted or top-dose-only effect, or another doubt; inactive = no such curve, though single readings can be large; an effect the other way counts as inactive or inconclusive.

SMILES	GPT2 inh	HEK293 viab	IP6K1 inhibitor	SNCA expr inh	GPT2 inh cnf
O=C(CC1C(=O)OCCN1Cc1ccccc1)Nc1cccc(C(F)(F)F)c1 (stereo unspecified)	.	-28%	3	?	.
COc1ccc(NC2CCCN(C(=O)C(=O)CC(C)C)C2)cc1OC (stereo unspecified)	22µM*	-8%	-9	10%	3.4*
CC(C)CNC(=O)c1cc(N2CCOCC2)cc2c1OCCN2C	.	.	.	.	2*
CCCN1C(=O)Cc2cc(C(=O)NCc3ccc(C)c(C)c3)ccc21	i	13%	-6	-22%	.
COc1cc(N2CCC(C(N)=O)CC2)ccc1Nc1nc(N)c(Cl)c(Nc2ccccc2S(=O)(=O)C(C)C)n1	1.4µM*	?	.	?	3.9*
O=C(c1cccs1)N1CCOc2ccc(N3CCCC3)cc2C1	1.3µM*	-10%	-2	-24%	1.4*
COc1ccc(N2CCN(C(=O)CC3CCCCN(Cc4ccccc4)C3=O)CC2)cc1 (stereo unspecified)	?	-9%	-4	-14%	.
CC(C)CN(Cc1cccnc1)C1CN(C(=O)NCc2ccc(F)cc2)C1	2%	-6%	-11	14%	.
COc1ccc(-c2c(C(=O)NCc3cccc(OC)c3)nc3sccn23)cc1	5%[88.5 µM]	-24%[87.6 µM]	-2	23%[87.6 µM]	.
Cc1nc(N2CCCC2)nc(N2CCC3(CC2)OCCCC3O)c1C (stereo unspecified)	-23%	-15%	17	-3%	.
CNC(=O)c1cccc(-c2cnc(Nc3ccc(N4CCOCC4)cc3)c3c2CCO3)c1	?	-23%[87.6 µM]	-19	96%[87.6 µM]	6.3*
O=C(NOCC(O)CO)c1ccc(F)c(F)c1Nc1ccc(I)cc1F (stereo unspecified)	i	-2%	-5	.	.
